# In PMC5540273 (PLoS ONE, 2017):
# Legend:
# ADCK3 = tested on: T1, ADCK3
# T1 construct: gene CABC1
# 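Also: kd values determined as follow-up on hits from a single-replicate KINOMEscan panel screen.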
compound,measurement,setting,value
Cl.c1ccc(-c2n[nH]cc2-c2ccnc(-c3ccc(CN4CCOCC4)cc3)c2)nc1 [GW776245],Kd,ACVR1B,0.18 µM
Fc1cc(Cl)ccc1Nc1ccnc2cc(I)ccc12 [GW551191],Kd,ACVR2B,0.11 µM
NC(=O)c1nnc2ccccc2c1N,Kd,ADCK3,> 10 µM
COc1ccc(Nc2nccc(NCCNC(=O)Nc3ccccc3F)n2)cc1 [GSK1379901],Kd,AAK1,> 10 µM
O=C1NC(=O)C(N2CCc3ccccc32)=C1c1ccccc1Cl [SB-373598],Kd,ABL1-phosphorylated,> 10 µM
CC1=C(C(=O)Nc2cc3cn[nH]c3cc2F)C(c2ccc(C(F)(F)F)cc2)CC(=O)N1 (stereo not shown) [GSK429286],Kd,ACVR2A,> 10 µM
COc1ccc(C2=C(Nc3cccc(C(=O)O)c3)C(=O)NC2=O)cc1 [SB-390765],Kd,ACVR1,> 10 µM
Cc1cccc(-c2nc(Nc3ccncc3)c3ccccc3n2)n1 [GW855857],Kd,ACVR1B,0.0033 µM
O=C(Nc1ccccc1)Nc1cccc(Oc2ccc3nccn3n2)c1,Kd,ABL1-nonphosphorylated,0.14 µM
Cc1c(O)cccc1Nc1ccnc2ccc(C(F)(F)F)cc12.Cl [GW466413],Kd,ACVR2B,0.24 µM
same,Kd,ADCK4,0.51 µM
Cc1cccc(-c2nc(Nc3ccc4[nH]ncc4c3)c3ccccc3n2)n1 [GW857175],Kd,ACVR1B,0.054 µM
CN1C(=O)C(Nc2ccc(Cl)c(C(=O)O)c2)=C(c2ccc(Cl)cc2)C1=O [SB-404290],Kd,AAK1,> 10 µM
Cc1ccc(NC(=O)Nc2cccc(C(F)(F)F)c2)cc1 [GSK955403],Kd,ACVR1B,> 10 µM
Cc1cc(-c2ccc3c(c2)CC[C@@H](N[C@@H](C)c2ccccc2)C3)cnc1N.Cl [GW412617],Kd,AAK1,3.6 µM
COc1ccc(Nc2nccc(-c3cccc(NC(=O)c4cc5cc(F)ccc5[nH]4)c3)n2)cc1 [GSK1229782],Kd,ABL1-nonphosphorylated,0.1 µM
